# Laboratory results as given in PubChem BioAssay (NCATS).
# Inconclusive results are not listed. Entries that show only a call come without a potency. Active and inactive are the calls of the source. Calls come from the whole dose curve; as a rule, active = well fitted inhibition curve with a large enough effect; inconclusive = small, poorly fitted or top-dose-only effect; inactive = flat fitted curve, though single readings scatter. Where a SMILES comes first, the peptide text is derived from it. [ ]: non-standard residue; d: D form. ξ: configuration not given here. ξPhe(βξ-Me) = CC(c1ccccc1)C(N)C(=O)O; GABA = NCCCC(=O)O
# Molecular target: Calcium and integrin-binding protein 1 (Homo sapiens) (UniProt Q99828)
# Sequence (Q99828 whole entry, looked up): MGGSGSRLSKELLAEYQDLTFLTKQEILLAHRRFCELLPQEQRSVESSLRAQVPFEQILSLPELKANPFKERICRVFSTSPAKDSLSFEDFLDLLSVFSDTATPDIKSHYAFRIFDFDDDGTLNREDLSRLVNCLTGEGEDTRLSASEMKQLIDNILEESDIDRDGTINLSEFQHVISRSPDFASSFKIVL
# Assay: Primary qHTS for Identification of Calcium Integrin Binding Protein 1 (CIB1) Competitor (AID 1508620);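 note: GST tagged CIB1 binding a fluorescein labelled alphaIIb integrin peptide tracer; top concentration of the series differs between compounds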
# Details: CIB1-GST / FITC-alphaIIb peptide fluorescence polarization; series mostly up to 57.7 µM
# Method in brief: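 Fluorescence polarization competition: CIB1-GST (1 uM final) preincubated with compound 15 min at room temperature, then FITC-labeled alphaIIb peptide (100 nM final) added for another 15 min. Polarization read at Ex 480/Em 540.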
row,SMILES,Potency
1,CC1=CC(=O)OC(C)(CC(C)(O)C(=O)O)C1 (centres undefined),inactive
2,C=C1CCC[C@]2(C)C[C@]3(O)OC(=O)C(C)=C3C[C@@H]12,inactive
3,OC[C@H]1O[C@@H](Oc2ccc3c(c2)OC[C@H]2c4cc5c(cc4O[C@@H]32)OCO5)[C@H](O)[C@@H](O)[C@@H]1O,inactive
4,COC1=CC(=O)O[C@@H](/C=C/c2ccccc2)[C@@H]1O,inactive
5,CC(=O)[C@@H]1CC[C@]2(C(=O)O)CC[C@]3(C)C(CCC4[C@@]5(C)CC[C@H](O)C(C)(C)C5CC[C@]43C)C12 (some centres undefined),inactive
6,CC(C)(O)c1ccc2c(c1)C(=O)CC1[C@](C)(CO)CCC[C@]21C (some centres undefined),inactive
7,Cn1c(=O)c2nc(/C=C/c3cccc(Cl)c3)n(C)c2n(C)c1=O,inactive
8,C[C@@H]1O[C@@H](O[C@H]2[C@H](OC(C#N)c3ccc(O)cc3)O[C@H](CO)[C@@H](O)[C@@H]2O)[C@H](O)[C@H](O)[C@H]1O (some centres undefined),inactive
9,CC(C)(O)c1ccc2c(c1)C(O)CC1C(C)(C(=O)O)CCCC21C (centres undefined),inactive
10,NC(=O)c1ccc(OCC2NC(=O)C3CCCN3C2=O)cc1 (centres undefined),inactive
11,CC(C)CC1NC(=O)C(C(C)c2ccccc2)NC(=O)C(C(C)C)NC(=O)C(C)NC(=O)CCCNC(=O)C(Cc2c[nH]c3ccccc23)NC(=O)C(C)NC1=O (stereo not drawn) (cyclo([GABA]AV[ξPhe(βξ-Me)]LAW); configuration not given here),inactive
12,O=c1c2ccccc2nc2n1CCC2O (centres undefined),inactive
13,CC1CC(=O)C2=C(O1)OC1(C)CCC3C(C)(C)C=CC(=O)C3(C)C1C2 (centres undefined),inactive
14,CC1CCC2C(C(=O)O)=CC3CC(C)(C)CC132 (centres undefined),inactive
